Measured values as given in PubChem BioAssay.
Active and inactive are the calls of the source.

What was measured:
[1] = tested on: Human papillomavirus type 1a protein E7 (residues 44-93); test: HPV1a E7 fragment binders on microarrays, primary screen, biochemical, small-molecule microarray, residues 44-93, 635 nm fluorescence (AID 1108); conditions: small-molecule microarray binding, fluorescence 635 nm; higher = more signal;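 also: E7 fragment applied at 1 µg/mL in TBST for 1 h at 4 C; score combines spot fluorescence with its signal to noise ratio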
[2] = modulators of HCV replicon luciferase signal, primary screen, HCV replication inhibitor project, Huh7 cells, luciferase reporter (AID 1109); conditions: 48 h, higher = more signal;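 also: huh7 hepatoma cells harbouring a luciferase neomycin HCV replicon reporter; luciferase luminescence as measure of HCV replicon replication; test concentration not given here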
[3] = target: Left-right determination factor 2 (Homo sapiens) (UniProt O00292); test: LEFTY2 binders on small-molecule microarrays, primary screen, biochemical, small-molecule microarray, 635 nm fluorescence scan (AID 1110); conditions: LEFTY2 binding, higher = more signal
[4] = target: Calmodulin-1 (Homo sapiens) (UniProt P0DP23); test: CALM1 binders on microarrays, EGTA buffer, profiling panel, biochemical, small-molecule microarray, Cy5-labelled CALM1 (AID 1111); conditions: Cy5-CALM1 binding fluorescence, higher = more signal;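 also: labelled calmodulin applied in Tris saline Tween buffer holding calcium plus EGTA and DTT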
[5] = target: Calmodulin-1 (Homo sapiens) (UniProt P0DP23); test: calcium-bound CALM1 binders on microarrays, profiling panel, artefact control for SMM control-protein annotation, biochemical, small-molecule microarray, Cy5-labelled CALM1, plus calcium (AID 1112); conditions: Cy5-CALM1 binding fluorescence, higher = more signal;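 also: score merges spot fluorescence with signal to noise from triplicate slides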
[6] = small-molecule microarray binders of probe aWnt5a, primary screen, biochemical, biotinylated probe, 635/667 nm fluorescence (AID 1113); conditions: higher = more signal;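 also: score merges 667 nm fluorescence intensity with signal-to-noise per printed feature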
[7] = small-molecule microarray binders of probe aShh, primary screen, biochemical, biotinylated probe, 635/667 nm fluorescence (AID 1114); conditions: higher = more signal;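 also: probe is biotin-labelled aShh protein from a stem cell growth factor screen; measures binding of labelled protein to compounds printed on the slide; score merges feature fluorescence at 667 nm with signal-to-noise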
[8] = small-molecule microarray binders of probe aNog, primary screen, biochemical, biotinylated probe, 635/667 nm fluorescence (AID 1115); conditions: higher = more signal;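 also: probe is biotinylated aNog protein used at 0.15 µg/mL for 1 h at 4 C; z-score combines 667 nm fluorescence of each spot with its signal to noise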
[9] = target: Torsin-1A-interacting protein 1 (Homo sapiens) (UniProt Q5JTV8); test: LAP1 binders from COS7 cell lysate, primary screen, small-molecule microarray, 635/667 nm fluorescence (AID 1116); conditions: COS7-hLAP1 lysate binding, 635 nm fluorescence, higher = more signal
[10] = target: Alpha-bungarotoxin (Bungarus multicinctus) (UniProt P60615); test: alpha-bungarotoxin binders on microarray, profiling panel, artefact control for SMM control protein annotation, biochemical, small-molecule microarray, Alexa647 label, 635/667 nm fluorescence (AID 1117); conditions: alpha-BTX-A647 binding fluorescence, higher = more signal
[11] = target: Albumin (Bos taurus) (UniProt P02769); test: bovine serum albumin binders on microarray, profiling panel, artefact control for SMM control protein annotation, biochemical, small-molecule microarray, Alexa647 label, 635/667 nm fluorescence (AID 1118); conditions: BSA-A647 binding, fluorescence 635 nm, higher = more signal;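 also: score merges 667 nm emission intensity and signal-to-noise per printed compound spot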
[12] = small-molecule microarray binders of probe aXIP, primary screen, biochemical, NeuroSMM set, 635/667 nm fluorescence (AID 1119); conditions: higher = more signal, called active from +8 up or from −8 down;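 also: probe is the protein aXip251-270 applied at 1 µg/mL to compound-printed slides; binding of probe to printed compounds measured as 667 nm fluorescence plus signal to noise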
[13] = small-molecule binders of probe aNOTCH3, primary screen, biochemical, small-molecule microarray, 635/667 nm fluorescence (AID 1120); conditions: higher = more signal;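 also: probe is a biotin-tagged antibody raised against NOTCH3 rather than NOTCH3 protein; score merges spot fluorescence near 667 nm with spot signal to noise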
[14] = small-molecule binders of probe aNOTCH2, primary screen, biochemical, small-molecule microarray, 635/667 nm fluorescence (AID 1121); conditions: higher = more signal;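 also: score merges feature fluorescence read at 667 nm with its signal to noise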
[15] = target: Carbonic anhydrase 2 (Homo sapiens) (UniProt P00918); test: CAII small-molecule binders, profiling panel, biochemical, small-molecule microarray, Alexa647-labelled CAII (AID 1122); conditions: CAII-A647 binding fluorescence, higher = more signal
[16] = COS7 lysate on small-molecule microarray, probe aHis, 635 nm (AID 1123); conditions: COS7 cell lysate, fluorescence, higher = more signal;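 also: z-score combines 667nm fluorescence intensity with signal-to-noise per printed compound spot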
[17] = compound binding in COS7 lysate, probe aLAP1, primary screen, cell lysate, small-molecule microarray (AID 1124); conditions: probe aLAP1, fluorescence, higher = more signal;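 also: lysate comes from COS7 cells expressing LAP1 and is applied at 0.3 µg/mL; score merges spot fluorescence near 667 nm with signal-to-noise over triplicate slides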
[18] = tested on: Sam68 (KHDRBS1); test: Sam68 small-molecule binders, primary screen, biochemical, small-molecule microarray, 635 nm fluorescence (AID 1125); conditions: small-molecule microarray binding, higher = more signal;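 also: score merges 667 nm channel intensity with signal to noise over triplicate slides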
[19] = tested on: Chordin-like protein 2 (CHRDL2); test: CHRDL2 small-molecule binders, primary screen, biochemical, small-molecule microarray, 635 nm fluorescence (AID 1126); conditions: small-molecule microarray binding, fluorescence 635 nm; higher = more signal;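 also: printed compound slides probed with Chrdl2 protein at 4 µg/mL for 1 h at 4 C; score merges 667 nm emission intensity with signal to noise over three replicate slides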
[20] = target: Concanavalin-A (Canavalia ensiformis) (UniProt P02866); test: ConA small-molecule binders, primary screen, artefact control for SMM control protein annotation, biochemical, small-molecule microarray, Alexa647 label, 635 nm (AID 1127); conditions: ConA-A647 binding fluorescence, higher = more signal;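 also: z combines 667 nm emission intensity with signal-to-noise across three replicate slides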
Sequence of Concanavalin-A (Canavalia ensiformis) (P02866 whole entry, looked up): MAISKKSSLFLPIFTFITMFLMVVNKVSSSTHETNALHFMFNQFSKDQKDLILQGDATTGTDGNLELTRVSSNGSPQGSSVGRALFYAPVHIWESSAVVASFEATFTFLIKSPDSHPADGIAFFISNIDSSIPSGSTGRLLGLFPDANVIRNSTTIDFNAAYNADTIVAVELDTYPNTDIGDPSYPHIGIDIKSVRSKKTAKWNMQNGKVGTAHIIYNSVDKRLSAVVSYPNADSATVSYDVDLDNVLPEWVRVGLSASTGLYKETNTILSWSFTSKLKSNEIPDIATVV

Sequence of Alpha-bungarotoxin (Bungarus multicinctus) (P60615 whole entry, looked up): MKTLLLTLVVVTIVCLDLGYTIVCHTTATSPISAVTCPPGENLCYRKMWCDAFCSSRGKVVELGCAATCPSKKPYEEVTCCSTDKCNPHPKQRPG
Sequence of Albumin (Bos taurus) (P02769 whole entry, looked up): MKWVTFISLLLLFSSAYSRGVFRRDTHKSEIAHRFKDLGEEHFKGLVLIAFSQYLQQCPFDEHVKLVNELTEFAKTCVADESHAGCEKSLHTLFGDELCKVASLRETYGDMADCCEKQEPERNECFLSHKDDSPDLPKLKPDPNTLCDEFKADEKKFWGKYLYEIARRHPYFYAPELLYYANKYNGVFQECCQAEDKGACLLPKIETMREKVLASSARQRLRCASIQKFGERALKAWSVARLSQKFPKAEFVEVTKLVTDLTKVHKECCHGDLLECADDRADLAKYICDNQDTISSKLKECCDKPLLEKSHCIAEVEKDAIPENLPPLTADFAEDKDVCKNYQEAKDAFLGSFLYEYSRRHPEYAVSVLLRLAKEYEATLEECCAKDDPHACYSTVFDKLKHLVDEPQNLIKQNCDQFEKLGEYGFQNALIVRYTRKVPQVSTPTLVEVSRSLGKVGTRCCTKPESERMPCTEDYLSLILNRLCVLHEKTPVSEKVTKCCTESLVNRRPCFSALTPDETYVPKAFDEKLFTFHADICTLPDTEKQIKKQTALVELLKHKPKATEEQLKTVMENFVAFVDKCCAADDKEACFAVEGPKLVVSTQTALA
Sequence of Left-right determination factor 2 (Homo sapiens) (O00292 whole entry, looked up): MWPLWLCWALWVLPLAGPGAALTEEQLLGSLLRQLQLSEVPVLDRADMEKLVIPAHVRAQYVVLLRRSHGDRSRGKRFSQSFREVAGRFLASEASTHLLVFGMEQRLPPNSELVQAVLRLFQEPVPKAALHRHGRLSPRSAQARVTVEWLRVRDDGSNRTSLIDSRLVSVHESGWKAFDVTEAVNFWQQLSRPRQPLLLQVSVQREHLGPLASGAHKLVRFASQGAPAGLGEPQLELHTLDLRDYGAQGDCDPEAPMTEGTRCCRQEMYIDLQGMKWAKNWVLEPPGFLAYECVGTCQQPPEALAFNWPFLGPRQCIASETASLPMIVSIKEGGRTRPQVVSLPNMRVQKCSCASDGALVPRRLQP
Sequence of Torsin-1A-interacting protein 1 (Homo sapiens) (Q5JTV8 whole entry, looked up): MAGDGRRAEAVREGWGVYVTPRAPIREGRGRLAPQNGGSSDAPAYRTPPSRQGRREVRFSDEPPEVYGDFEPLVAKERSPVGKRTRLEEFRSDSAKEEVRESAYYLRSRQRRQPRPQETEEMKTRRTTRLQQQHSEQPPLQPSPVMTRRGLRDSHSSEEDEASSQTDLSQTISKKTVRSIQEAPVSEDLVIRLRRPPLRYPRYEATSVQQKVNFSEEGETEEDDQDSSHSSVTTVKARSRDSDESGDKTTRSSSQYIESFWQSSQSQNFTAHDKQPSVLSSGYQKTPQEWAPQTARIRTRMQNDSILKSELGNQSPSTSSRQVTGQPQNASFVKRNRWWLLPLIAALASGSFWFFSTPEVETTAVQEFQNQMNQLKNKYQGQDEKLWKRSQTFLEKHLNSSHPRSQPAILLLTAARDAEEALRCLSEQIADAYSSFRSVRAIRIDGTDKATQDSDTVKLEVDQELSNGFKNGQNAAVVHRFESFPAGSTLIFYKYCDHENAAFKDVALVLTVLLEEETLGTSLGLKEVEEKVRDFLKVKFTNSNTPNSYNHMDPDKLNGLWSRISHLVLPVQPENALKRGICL

Row | Compound | composite z-score [1] | z-score [2] | composite z-score [3] | composite z-score [4] | composite z-score [5] | composite z-score [6] | composite z-score [7] | composite z-score [8] | composite z-score [9] | composite z-score [10] | composite z-score [11] | composite Z-score [12] | composite z-score [13] | composite z-score [14] | composite z-score [15] | composite z-score [16] | composite z-score [17] | composite z-score [18] | composite z-score [19] | composite z-score [20]
1 | CO[C@H]1O[C@H](CO)[C@@H](OC(=O)Nc2ccccc2-c2ccccc2)[C@H](OC(=O)Nc2ccc3c(c2)OCO3)[C@H]1OC(=O)Nc1ccc2c(c1)OCO2 | 1.29 | 1.54 | 0.395 | 0.58 | -0.187 | -0.0194 | 0.398 | 1.19 | 1.76 | 1.25 | 0.902 | 0.806 (inactive) | 0.211 | -0.103 | 0.498 | 2.8 | 1.11 | 1.31 | 0.454 | 1.06
2 | C=C(C)C1CCC(C(O)C2C=CC3C(=O)N(C)C(=O)C3N2N2CCCCC2)CC1 (stereo not given) | 1.44 | -0.385 | 0.67 | 0.949 | 0.763 | 0.048 | 0.413 | 0.751 | 0.555 | 1.89 | 0.735 | 0.172 (inactive) | 0.223 | 0.0598 | 0.514 | 2.03 | 0.386 | 1.29 | 1.24 | 1.12
3 | COc1ccc(NC(=O)O[C@H]2[C@H](OC(=O)Nc3ccccc3)[C@@H](OC(=O)Nc3ccccc3)[C@@H](OC)O[C@@H]2CO)cc1 | 1.28 | -3.04 | 0.298 | 1.41 | -0.298 | 0.107 | -0.0813 | 0.564 | 1.25 | 0.577 | 0.137 | -0.275 (inactive) | -0.0003 | -0.0878 | 0.761 | 2.8 | 0.624 | 1.29 | 0.402 | 1.13
4 | C=CCC(OC(C)=O)[C@@H]1[C@@H](N(Cc2cccc3ccccc23)C(=O)c2cccc3ccccc23)c2cc(OCCCO)ccc2N1C(=O)c1ccc(-c2ccccc2)cc1 (stereo not given in full) | -0.0699 | -0.599 | 0.79 | 0.0898 | 0.766 | 0.0229 | -0.117 | -0.215 | 0.197 | -0.574 | -0.0704 | -0.0014 (inactive) | 0.122 | -0.143 | 0.115 | 0.888 | -0.35 | -0.159 | 0.25 | -0.132
5 | CC(C)C(=C=CC[C@H](O)c1ccc(OCCO)cc1)C[C@H](O)c1ccccn1 | 1.22 | -0.789 | -0.0676 | 0.0123 | -0.0896 | -0.1 | -0.0769 | -0.132 | 0.859 | 1.6 | 0.449 | 0.168 (inactive) | -0.0044 | -0.13 | 0.513 | 0.619 | 0.864 | 1.19 | -0.237 | -0.057
6 | COCCOC(=O)N1C(=O)[C@@]2(c3cc(C#CC4=CCCCC4)ccc31)[C@H](c1ccccc1OCCO)N1[C@H](c3ccccc3)[C@H](c3ccccc3)OC(=O)[C@H]1[C@@H]2C(=O)N1CCCCCCC1 | 1.38 | -2.94 | 0.225 | -0.529 | 0.258 | -0.0327 | -0.493 | -0.345 | 1.08 | 0.973 | -0.0107 | 0.181 (inactive) | -0.582 | -0.26 | 0.592 | 2.23 | 0.22 | 1.34 | 0.323 | 0.592
7 | C=C(C(=O)CC[C@@H](OC(C)=O)c1ccc(CO)o1)C(C)C | -0.306 | -1.25 | 0.13 | -0.299 | -0.89 | -0.1 | 0.213 | 0.149 | 1.73 | 0.844 | -0.307 | 1.58 (inactive) | 0.706 | -0.0911 | 0.846 | 0.445 | 0.119 | 0.285 | 0.8 | 0.771
8 | COCCCNC(=O)[C@]1(CCS(=O)(=O)c2ccccc2)N=C(c2ccc(OCCCO)cc2)O[C@@H]1c1ccccc1N=[N+]=[N-] | 1.23 | -0.562 | -0.0904 | 2.09 | 0.893 | 0.0988 | 0.203 | 0.698 | -0.342 | 2.68 | 1.02 | 0.778 (inactive) | 0.486 | -0.143 | 0.569 | 2.39 | 0.371 | 1.31 | -0.71 | 1.18
9 | O=C(NCC(F)(F)F)[C@@H]1c2ccccc2C(=O)N(Cc2ccccc2C(F)(F)F)[C@H]1c1ccc(CO)cc1 | -0.315 | -0.941 | -1.02 | 0.0216 | 0.792 | -0.276 | 0.0044 | -0.101 | -0.121 | -0.695 | 0.0104 | 1.89 (inactive) | -0.0824 | 0.0667 | 0.758 | 0.891 | 0.234 | 0.163 | -0.572 | -0.104
10 | COC(=O)[C@@]1(Cc2ccc(F)cc2)[C@H]2c3cc(C(=O)N(C)C)n(CCc4ccc(O)c(OC)c4)c3C[C@H]2CN1C(=O)c1ccccc1 | 0.768 | 1.09 | 0.543 | 0.187 | -0.323 | 1.2 | 2.74 | 2.48 | 0.279 | 0.434 | 0.24 | -0.399 (inactive) | 0.842 | 1.02 | 0.25 | 0.694 | 0.311 | 0.326 | 0.497 | -0.0415
11 | Cc1cc(C)cc(N2C(=O)CSC2c2cccc([N+](=O)[O-])c2)c1 (stereo not given) | 0.0826 | -1.26 | 0.571 | 1.6 | 0.463 | 0.0873 | 0.0815 | 0.0373 | 0.516 | 1.7 | 0.892 | 0.027 (inactive) | -0.0023 | -0.124 | 0.621 | 1.94 | 0.798 | 1.3 | 0.052 | 1.19
